Assay outcomes deposited in PubChem by National Center for Advancing Translational Sciences (NCATS).
Pf growth 96h: P. falciparum growth inhibition at 96 hour, primary screen for plastid delayed-death inhibitors. Potency, µM (highest dose often 28.7 µM), without a hit: at the highest dose activity change, negative = inhibition, actives largely listed as inhibitors. AID 504834. P. falciparum luciferase reporter growth, 96 h. actives 6.9% (n = 320,000); note: potency is the fitted concentration of half-maximal effect; % is set by controls: 0 for no effect and ±100 for the full control effect
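Delayed-death screen, second-generation endpoint: infected erythrocytes, 2% hematocrit, 0.05% parasitemia final; 96 hours at 37 C, 5% CO2; luciferase detection reagent; luminescence decrease equals reduced growth.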
HCMV inh: blocks human cytomegalovirus replication | actives 4.5% (n = 410,000) | activity change, negative = inhibition, % at 57.5 µM | HFF cells, HCMV-luciferase reporter, 72 h; active compounds read low | AID 1259415; in the data active = activity change below about -60%; inconclusive = no clear call, values can overlap the other calls; inactive = above about -39%; note: % is set by controls: 0 for no effect and ±100 for the full control effect
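Two-dose cell screen: HFF monolayers treated with compounds and infected with luciferase-expressing HCMV at 1 PFU/cell, 72 h at 37C, then lysed for luciferase measurement.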
CHX counter: counter-screen for Shiga toxin inhibitors: cycloheximide protein synthesis inhibition | max response, % | cell reporter, cycloheximide protein synthesis inhibition counterscreen | actives 12% (n = 300,000) | AID 2314; in the data active = max response mostly above about 13%, no sharp cut-off; inactive = mostly below about 14%; note: read at 38.3 µM for the half of the compounds with a filed dose; 0% is about no effect
Pf growth 48h: inhibits P. falciparum growth in the first generation, 48 h. actives 5.9% (n = 310,000). AID 504832. P. falciparum luciferase growth in erythrocytes, 48 h. Potency, µM (series often up to 28.7 µM), inactives show at the highest dose activity change, negative = inhibition, actives largely listed as inhibitors; note: potency is the fitted concentration of half-maximal effect; % is set by controls: 0 for no effect and ±100 for the full control effect
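Firefly luciferase activity from engineered P. falciparum reports growth; inhibitors lower the luminescent signal. Cultures contained 2% hematocrit erythrocytes at 0.1% final parasitemia.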
Shiga inhibitor: blocks Shiga toxin action in Vero cells. AID 2315. inhibition, % at 38.7 µM. actives 9.2% (n = 290,000). Vero cells, Shiga toxin protein synthesis inhibition reporter; in the data active = inhibition mostly above about 28%, no sharp cut-off; inactive = mostly below about 43%; note: 0% is about no effect
* marks the source's active call; other numbers are inactive results; ? = inconclusive; · = no result shown. A selection: hits, their analogues and other compounds. The true share with any hit is near 20%. Unless noted, calls come from the whole dose curve; as a rule, active = well fitted inhibition curve with a large enough effect; inconclusive = small, poorly fitted or top-dose-only effect, or another doubt; inactive = no such curve, though single readings can be large or run the other way.

SMILES	Pf growth 96h	HCMV inh	CHX counter	Pf growth 48h	Shiga inhibitor
CC(=O)Nc1cc2cc(NS(=O)(=O)c3ccc(C)cc3)ccc2oc1=O	14%	1	-2	1%	-20
COc1cc(NC(=O)CSc2nc(C)cs2)cc(OC)c1	5%	25	9	-16%	5
CSc1nnc(-c2ccc(F)cc2)o1	·	24	15	?	14
Cc1ccccc1NCC(=O)Nc1cc(S(=O)(=O)N2CCCCC2)ccc1C	?	-17	·	?	·
O=S(=O)(c1ccccc1)c1nc(-c2ccccc2Cl)oc1N1CCCCCC1	·	22	·	·	·
Cc1ccc(OCCCN(C)C)c(Br)c1	-23%	-18	-6	34%	-30
COC(=O)c1ccc(C)c(NC(=O)c2ccc(CN3CCc4ccccc4C3)cc2)c1	9.3µM*	-32	0	-7%	-8
CCC(C(=O)Nc1nc(C)c(C(=O)OC)s1)c1ccccc1 (centres undefined)	170%	4	2	?	32
COc1ccc(C(=O)NCC(=O)Nc2cccc(S(=O)(=O)NCc3ccco3)c2)cc1OC	-17%	-7	5	0%	48
Cc1ccc(CCN2C(=O)c3ccc(C(=O)O)cc3C2=O)cc1	0%	·	-2	2%	18
CC(=O)Nc1ccc(-c2nnn(CC(=O)c3ccc(F)cc3)n2)cc1Cl	13µM*	-12	-2	?	-2
CCOC(=O)C1CCCN(CC(=O)Nc2cccc(C(C)=O)c2)C1 (centres undefined)	-14%	?	-2	0%	-1
COc1ccccc1/C=C/C(=O)NC(=S)Nc1ccccn1	?	12	45*	36%	105*
COc1ccccc1NS(=O)(=O)c1ccc(NN=C2CCCC2)c([N+](=O)[O-])c1	12µM*	-79*	-1	-29%	-14
CN=c1sc(C(=O)Nc2cccc(Cl)c2)cc(=O)n1C	-7%	-66*	-2	14%	-17
Fc1ccc(CN2CC[C@H]3C=CCc4cccc(c43)C2)cc1	?	16	·	10µM*	·
CCOC(=O)CC1(O)CSc2nc(N)cc(=O)n21 (centres undefined)	·	-77*	·	·	·
CN1CCC(=O)N([C@H](CSc2ccc(Br)cc2)Cc2ccccc2)CC1	3.3µM*	-9	-2	9.3µM*	-3
CCOc1cc(C2C(C#N)=C(N)OC(C)=C2C(C)=O)c(Br)c(Br)c1OC(C)C (centres undefined)	8.3µM*	·	-3	3.3µM*	15
CC(=O)Nc1ccc(NC(=O)COC(=O)c2c(C)nn(-c3ccccc3)c2C)cc1	?	-35	-1	-24%	2
C[C@@]12C(=O)N(CC3CC3)CC(=O)N1[C@H](C1CC1)[C@@H]1C(=O)N(c3ccccc3)C(=O)[C@@H]12	53%	-30	-2	21%	-4
COc1cc(C)ccc1OCc1cc(C(=O)N(Cc2c(C)nn(C)c2C)C2CC2)no1	40%	?	52*	-24%	76*
S=C(NCCC1=CCCCC1)Nc1ccc(Cl)cc1	?	-26	44*	-1%	63*
Clc1cccc(Cl)c1/C=N\Nc1nccs1	9.3µM*	28	10	?	2
O=C(NC1CCCCCC1)c1cc(S(=O)(=O)N2CCCCC2)ccc1N1CCOCC1	?	?	15	12µM*	-2
SMILES	Pf growth 96h	HCMV inh	CHX counter	Pf growth 48h	Shiga inhibitor
c1ccn(-c2ncnc3sc4c(c23)CCCC4)c1	?	?	7	·	-28
COc1ccc(N(CC(=O)Nc2ccc3c(c2)OCCO3)S(=O)(=O)c2cccnc2)cc1	?	·	20*	32%	22
CC1CCCN(S(=O)(=O)c2ccc(S(=O)(=O)NC(C)c3cccs3)cc2)C1 (centres undefined)	-8%	?	0	·	20
CS(=O)(=O)Nc1ccc(C2=NN(S(C)(=O)=O)C(c3ccc4nccnc4c3)C2)cc1 (centres undefined)	-1%	-20	15*	2%	26
CC(=O)OC[C@H]1O[C@@](COC(C)=O)(O[C@H]2O[C@H](COC(C)=O)[C@@H](OC(C)=O)[C@H](OC(C)=O)[C@H]2OC(C)=O)[C@@H](OC(C)=O)[C@@H]1OC(C)=O	-15%	·	·	-8%	·
Cn1cccc1CNC(=S)Nc1ccccc1Cl	?	-9	13	-7%	18
O=C(CSc1nc(-c2ccccc2)cn1-c1ccccc1F)Nc1ccc(F)cc1	·	-12	·	·	·
CCOC(=O)CN1C(=O)c2cccnc2Oc2ccccc21	·	-25	·	·	·
Cc1nc(-c2cccc(F)c2)sc1CCNC(=O)c1c(F)cccc1Cl	·	-26	·	·	·
COC(=O)C1=CN(c2ccc(Cl)cc2)C=C(C(=O)OC)C1c1ccc([N+](=O)[O-])cc1	5.2µM*	8	1	13µM*	-4
CCCCn1c(SCC(=O)Nc2cccc(OC)c2)nc2ccc(N3CCOCC3)cc2c1=O	·	-20	8	9.3µM*	-40
Cc1cc2nn(-c3ccc(F)cc3)nc2cc1NC(=O)c1cc(Cl)ccc1Cl	·	24	·	·	·
CCC(=O)Nc1cccc(-c2cn3c(C)csc3n2)c1	·	-1	·	·	·
Cc1cc(C)n(-c2nc(SCC(=O)O)c3c4c(sc3n2)CCCC4)n1	?	·	5	?	11
CN(C)Cc1ccccc1CNC(=O)c1cccc(S(=O)(=O)Nc2ccc3c(c2)OCO3)c1	·	-24	·	·	·
CCCN1CCN(C(=O)c2cc(COc3ccc(F)cc3F)on2)CC1	0%	-2	11	31%	29
CC(Cc1cccs1)NC(=O)Nc1ccc(F)cc1 (centres undefined)	17%	1	50*	·	48
CCOC(=O)CN1C(=O)COc2ccc(C(C)(C)C)cc21	0.47µM*	30	-2	48%	15
CCN1C[C@@H]2[C@@H]3C(=O)N(Cc4ccccc4)C(=O)[C@@H]3[C@](Cc3ccccc3)(C1=O)N2C(=O)c1ccc(Cl)cc1	·	-69*	·	·	·
Cc1cccn2c(=O)c(/C=C(\C#N)C(=O)NCc3ccco3)c(N3CCCCCC3)nc12	?	-34	23	?	32
COCCCNC(=O)C(=O)NCC(c1ccc2c(c1)OCO2)N1CCOCC1 (centres undefined)	·	-113*	·	·	·
CCN(CC)S(=O)(=O)c1cccc(-n2c(O)c(C=Nc3ccccc3C(=O)O)c3ccccc3c2=O)c1	7.4µM*	-79*	0	13µM*	1
CC1(C)COC(c2coc3ccccc3c2=O)OC1	119%	25	46*	60%	87*
CSc1ccc(/C=N/NC(=O)c2cccc(O)c2)cc1	98%	98	27*	152%	76
CCCCn1c(N)c(N(CCOC)C(=O)C2CC(=O)N(Cc3ccco3)C2)c(=O)[nH]c1=O (centres undefined)	-3%	-15	·	?	·
CS(=O)(=O)c1ccc2nc(NC(=O)c3cccs3)sc2c1	146%	76	-2	41%	9
CCOc1ccc(NC(=O)CN(c2ccc(CC)cc2)S(=O)(=O)c2c(C)noc2C)cc1	·	-7	·	·	·
